The compounds below were run against PEG-3 (UniProt Q6IN02) (assay: Peg3 promoter luciferase inhibitors, potency, dose response, cell-based, HeLa, CREF/GAPDH counter-screen panel (AID 624167)). Conditions: CREF/GAPDH counter-screens; HeLa PEG-Prom luciferase reporter, overnight, run 1, dose range 1, at 100 µM (top of the series) unless noted.
Chain of PEG-3 (Q6IN02 whole entry, looked up): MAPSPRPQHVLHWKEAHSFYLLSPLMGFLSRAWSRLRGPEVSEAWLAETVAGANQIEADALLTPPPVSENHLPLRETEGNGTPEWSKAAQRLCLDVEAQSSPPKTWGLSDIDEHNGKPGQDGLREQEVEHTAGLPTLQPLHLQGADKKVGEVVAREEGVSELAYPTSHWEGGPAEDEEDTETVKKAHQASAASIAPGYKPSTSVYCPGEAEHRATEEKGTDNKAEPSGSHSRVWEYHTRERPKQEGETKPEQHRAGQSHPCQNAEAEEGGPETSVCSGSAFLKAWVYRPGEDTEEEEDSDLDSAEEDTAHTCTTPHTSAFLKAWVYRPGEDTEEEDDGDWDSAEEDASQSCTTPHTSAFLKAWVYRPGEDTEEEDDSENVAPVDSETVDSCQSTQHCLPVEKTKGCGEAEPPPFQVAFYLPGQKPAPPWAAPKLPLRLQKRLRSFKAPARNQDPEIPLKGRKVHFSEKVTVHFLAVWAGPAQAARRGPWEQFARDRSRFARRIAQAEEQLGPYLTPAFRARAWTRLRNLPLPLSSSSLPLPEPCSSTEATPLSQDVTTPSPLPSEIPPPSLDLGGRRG
For `Cc1ccc(C(=O)NCCc2cccs2)cc1`, the inhibition was 92.3%. `Cc1cc(C)c2sc(N(CCCN(C)C)C(=O)c3ccc(S(=O)(=O)N(C)C4CCCCC4)cc3)nc2c1` gave an inhibition of 98.8%. For `N/C(=N\OC(=O)c1ccccc1)C(C(=O)NOC(=O)c1ccccc1)C1CCCCC1` (configuration not stated), the inhibition was 98.8%. `Cc1ccc(N(Cc2cc(=O)[nH]c3ccccc23)C(=O)CCl)c(C)c1` was tested, and the inhibition was 101%. For `CCN1CCN(c2ccc(S(=O)(=O)N3CCOCC3)cc2NC(=O)/C=C/c2ccc([N+](=O)[O-])cc2)CC1`, the inhibition was 100%. Compound `CC1CCCCN1S(=O)(=O)c1ccc(C(=O)N(CCCN(C)C)c2nc3ccc(Br)cc3s2)cc1` (configuration not stated) has an inhibition of 102%. In the case of `COc1ccccc1N(C(=O)CCl)c1cn(C(C)=O)c2ccccc12`, the inhibition is reported as 98.1%. `CC(C)(C)C(=O)Nc1cc2nn(-c3ccccc3)nc2cc1Cl` was tested, and the inhibition was 92.3%. In the case of `O=C(NC1CCCCC1)C(c1cccnc1)N(C(=O)CCl)c1cccc(Cl)c1` (configuration not stated), the inhibition is reported as 97.7%. With `CCOc1cccc2sc(N(CCCN(C)C)C(=O)c3ccc(S(=O)(=O)N(C)Cc4ccccc4)cc3)nc12` the inhibition was 99.3%. Work on `Cc1cc(C(=O)COC(=O)c2ccccc2Br)c(C)n1CC1CCCO1` (configuration not stated) yielded an inhibition of 95.8%. `Cc1cccc(-n2ncc3c(N(C)C4CCCCC4)ncnc32)c1` showed an inhibition of 89%. Work on `O=C(CCl)N1N=C(c2ccco2)CC1c1cccs1` (configuration not stated) yielded an inhibition of 101%. `O=C(Nc1ccccc1)NN(C(=O)CCl)c1ccccc1` showed an inhibition of 102%. In the case of `COc1cc(NC(=O)c2c(F)c(F)c(F)c(F)c2F)c(OC)cc1Cl`, the inhibition is reported as 99.8%. In the case of `Cc1ccc2sc(N(CCCN(C)C)C(=O)c3ccc(S(=O)(=O)N4CCc5ccccc5C4)cc3)nc2c1C`, the inhibition is reported as 82.2%. `CCCN(CC(=O)Nc1ccccc1C)C(=O)CCl` was tested, and the inhibition was 101%. Work on `Cc1nn(C(C)(C)C)c(C)c1/C=N/OC(=O)Nc1ccc(Cl)cc1` yielded an inhibition of 98.8%. With `CCn1c(C)cc(C(=O)COC(=O)c2ccccc2[N+](=O)[O-])c1C` the inhibition was 99%. `Cc1noc(-c2ccc(Cl)cc2)c1C(=O)O/N=C(\N)c1ccc(C(C)(C)C)cc1` gave an inhibition of 99.2%. `COCCn1c(C)cc(C(=O)COC(=O)c2ccccc2Br)c1C` showed an inhibition of 95.9%.

The compounds below were run against PEG-3 (UniProt Q6IN02) in the same assay as above. Conditions: CREF/GAPDH counter-screens; HeLa PEG-Prom luciferase reporter, overnight, run 2, dose range 1, at 100 µM (top of the series) unless noted.
`Cc1ccc(C(=O)NCCc2cccs2)cc1` showed an inhibition of 49.8%. `Cc1cc(C)c2sc(N(CCCN(C)C)C(=O)c3ccc(S(=O)(=O)N(C)C4CCCCC4)cc3)nc2c1` showed an inhibition of 101%. For `N/C(=N\OC(=O)c1ccccc1)C(C(=O)NOC(=O)c1ccccc1)C1CCCCC1` (configuration not stated), the inhibition was 102%. `Cc1ccc(N(Cc2cc(=O)[nH]c3ccccc23)C(=O)CCl)c(C)c1` was tested, and the inhibition was 99.2%. `CCN1CCN(c2ccc(S(=O)(=O)N3CCOCC3)cc2NC(=O)/C=C/c2ccc([N+](=O)[O-])cc2)CC1` was tested, and the inhibition was 89.1%. Work on `CC1CCCCN1S(=O)(=O)c1ccc(C(=O)N(CCCN(C)C)c2nc3ccc(Br)cc3s2)cc1` (configuration not stated) yielded an inhibition of 102%. Work on `COc1ccccc1N(C(=O)CCl)c1cn(C(C)=O)c2ccccc12` yielded an inhibition of 102%. `CC(C)(C)C(=O)Nc1cc2nn(-c3ccccc3)nc2cc1Cl` was tested, and the inhibition was 90.1%. With `O=C(NC1CCCCC1)C(c1cccnc1)N(C(=O)CCl)c1cccc(Cl)c1` (configuration not stated) the inhibition was 102%. `CCOc1cccc2sc(N(CCCN(C)C)C(=O)c3ccc(S(=O)(=O)N(C)Cc4ccccc4)cc3)nc12` was tested, and the inhibition was 101%. In the case of `Cc1cc(C(=O)COC(=O)c2ccccc2Br)c(C)n1CC1CCCO1` (configuration not stated), the inhibition is reported as 85.4%. Compound `Cc1cccc(-n2ncc3c(N(C)C4CCCCC4)ncnc32)c1` has an inhibition of 91.4%. `O=C(CCl)N1N=C(c2ccco2)CC1c1cccs1` (configuration not stated) was tested, and the inhibition was 99.3%. With `O=C(Nc1ccccc1)NN(C(=O)CCl)c1ccccc1` the inhibition was 101%. `COc1cc(NC(=O)c2c(F)c(F)c(F)c(F)c2F)c(OC)cc1Cl` was tested, and the inhibition was 96.5%. `Cc1ccc2sc(N(CCCN(C)C)C(=O)c3ccc(S(=O)(=O)N4CCc5ccccc5C4)cc3)nc2c1C` gave an inhibition of 74.5%. In the case of `CCCN(CC(=O)Nc1ccccc1C)C(=O)CCl`, the inhibition is reported as 98.7%. `Cc1nn(C(C)(C)C)c(C)c1/C=N/OC(=O)Nc1ccc(Cl)cc1` was tested, and the inhibition was 98.3%. Work on `CCn1c(C)cc(C(=O)COC(=O)c2ccccc2[N+](=O)[O-])c1C` yielded an inhibition of 99%. `Cc1noc(-c2ccc(Cl)cc2)c1C(=O)O/N=C(\N)c1ccc(C(C)(C)C)cc1` gave an inhibition of 101%. `COCCn1c(C)cc(C(=O)COC(=O)c2ccccc2Br)c1C` showed an inhibition of 94.1%.

Source: PubChem BioAssay
